# Several values for one entry are separate records, joined by “and”; a condition that tells them apart may be missing. Equal entries are not always repeated. Inconclusive results are not listed. A call without a number means that no potency is given here. Activity calls are given as the source filed them. Unless noted, the call rests on the fitted dose curve; in most records, active means well fitted curve in the direction sought with a large enough effect in the repeat runs; inconclusive means weak or mixed curves; inactive means no such curve, though single readings can be large; an effect the other way counts as inactive or inconclusive.
# What was measured:
# [1] = target: Calcium and integrin-binding protein 1 (Homo sapiens) (UniProt Q99828); experiment: Primary qHTS for Identification of Calcium Integrin Binding Protein 1 (CIB1) Competitor (AID 1508620; active means well fitted curve in the direction sought with a large enough effect; an effect the other way counts as inactive or inconclusive;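 further: GST tagged CIB1 binding a fluorescein labelled alphaIIb integrin peptide tracer; top concentration of the series differs between compounds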)
# Chain of Calcium and integrin-binding protein 1 (Homo sapiens) (Q99828 whole entry, looked up): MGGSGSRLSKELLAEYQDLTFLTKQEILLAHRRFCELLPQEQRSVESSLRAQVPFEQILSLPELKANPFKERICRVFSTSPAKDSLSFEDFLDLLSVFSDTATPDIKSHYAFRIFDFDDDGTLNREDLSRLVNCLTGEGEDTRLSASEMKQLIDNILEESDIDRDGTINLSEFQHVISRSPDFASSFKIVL
# Procedure, shortened: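 Fluorescence polarization competition: CIB1-GST (1 uM final) preincubated with compound 15 min at room temperature, then FITC-labeled alphaIIb peptide (100 nM final) added for another 15 min. Polarization read at Ex 480/Em 540.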
# [2] = target: Cytochrome P450 2D6 (Homo sapiens) (UniProt P10635); experiment: Cytochrome P450 family 2 subfamily D member 6 (CYP2D6) small molecule antagonists: luciferase biochemical (cell-free) qHTS assay (AID 1645840); further: nearly all actives have a fitted effect of over 55% in size; further: potency means the concentration at half of the fitted maximal effect
# Chain of Cytochrome P450 2D6 (Homo sapiens) (P10635 whole entry, looked up): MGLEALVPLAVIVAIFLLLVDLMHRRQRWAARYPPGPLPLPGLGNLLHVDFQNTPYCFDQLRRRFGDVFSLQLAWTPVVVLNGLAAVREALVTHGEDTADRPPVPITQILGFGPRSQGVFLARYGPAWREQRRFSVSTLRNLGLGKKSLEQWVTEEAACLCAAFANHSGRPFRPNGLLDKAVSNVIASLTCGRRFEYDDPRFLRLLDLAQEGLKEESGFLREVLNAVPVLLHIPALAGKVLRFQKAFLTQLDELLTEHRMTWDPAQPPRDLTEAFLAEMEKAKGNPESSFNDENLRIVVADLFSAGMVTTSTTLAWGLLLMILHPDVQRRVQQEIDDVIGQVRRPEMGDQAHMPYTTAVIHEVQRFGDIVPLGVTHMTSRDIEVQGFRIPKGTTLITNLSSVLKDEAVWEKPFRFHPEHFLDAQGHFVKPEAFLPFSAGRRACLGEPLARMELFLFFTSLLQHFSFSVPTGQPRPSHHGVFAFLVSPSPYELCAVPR
# Procedure, shortened: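 P450-Glo luminescent screen: recombinant CYP2D6 enzyme–proluciferin substrate mix preincubated with compound 10 min at room temperature, then NADPH regeneration added for 1 h at room temperature. Detection reagent added for 20 min; luciferin light read as relative luminescence units.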
# [3] = target: Cytochrome P450 3A4 (Homo sapiens) (UniProt P08684); experiment: Cytochrome P450 family 3 subfamily A member 4 (CYP3A4) small molecule antagonists: luciferase qHTS assay (AID 1645841); further: nearly all actives have a fitted effect of over 45% in size
# Chain of Cytochrome P450 3A4 (Homo sapiens) (P08684 whole entry, looked up): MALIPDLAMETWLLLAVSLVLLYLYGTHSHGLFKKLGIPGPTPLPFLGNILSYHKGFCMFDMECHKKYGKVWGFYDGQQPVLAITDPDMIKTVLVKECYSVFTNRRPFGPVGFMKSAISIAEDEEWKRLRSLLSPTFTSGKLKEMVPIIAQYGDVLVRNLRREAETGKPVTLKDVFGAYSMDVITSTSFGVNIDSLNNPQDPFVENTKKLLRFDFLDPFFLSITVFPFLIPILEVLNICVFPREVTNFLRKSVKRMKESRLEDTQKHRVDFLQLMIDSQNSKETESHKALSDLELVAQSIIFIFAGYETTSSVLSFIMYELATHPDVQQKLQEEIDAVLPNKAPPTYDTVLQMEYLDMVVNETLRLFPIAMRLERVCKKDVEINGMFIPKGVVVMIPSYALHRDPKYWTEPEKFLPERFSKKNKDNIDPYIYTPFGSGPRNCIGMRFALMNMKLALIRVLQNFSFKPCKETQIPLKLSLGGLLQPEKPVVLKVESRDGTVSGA
# Procedure, shortened: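 P450-Glo CYP3A4 enzyme with proluciferin substrate was preincubated with DMSO-dissolved compounds for 10 min at room temperature. NADPH regeneration solution started a 1 h reaction. Detection reagent stopped it, and luminescence was read after 20 min.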
# [4] = target: Cytochrome P450 2C9 (Homo sapiens) (UniProt P11712); experiment: Cytochrome P450 family 2 subfamily C member 9 (CYP2C9) small molecule antagonists: luciferase biochemical (cell-free) qHTS assay (AID 1645842); further: nearly all actives have a fitted effect of over 55% in size; further: potency means the concentration at half of the fitted maximal effect
# Chain of Cytochrome P450 2C9 (Homo sapiens) (P11712 whole entry, looked up): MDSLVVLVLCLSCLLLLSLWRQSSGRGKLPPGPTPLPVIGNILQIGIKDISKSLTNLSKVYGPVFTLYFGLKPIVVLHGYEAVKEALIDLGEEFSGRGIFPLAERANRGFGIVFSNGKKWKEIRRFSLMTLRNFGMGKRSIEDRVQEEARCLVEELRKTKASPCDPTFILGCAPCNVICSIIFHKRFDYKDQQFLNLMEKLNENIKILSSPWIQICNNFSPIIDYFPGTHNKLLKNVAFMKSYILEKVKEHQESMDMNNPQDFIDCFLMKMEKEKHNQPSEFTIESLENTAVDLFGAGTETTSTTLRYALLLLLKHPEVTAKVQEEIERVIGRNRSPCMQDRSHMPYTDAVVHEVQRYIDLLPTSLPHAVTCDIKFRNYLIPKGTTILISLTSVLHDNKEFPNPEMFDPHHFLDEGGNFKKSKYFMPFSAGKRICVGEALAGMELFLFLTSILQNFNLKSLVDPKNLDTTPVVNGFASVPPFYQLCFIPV
# Procedure, shortened: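 Luminescence, after 20 min with luciferin detection reagent, reflected CYP2C9 turnover during a 1 h NADPH-driven reaction at 37C. Enzyme-substrate mix contained 0.4% bovine serum albumin and was preincubated with compound 10 min at room temperature.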
# [5] = Primary qHTS for inhibitors of nuclear receptor binding SET domain protein 2 (NSD2) in an isogenic RCH-ACV NSD2 p.E1099K mutant (9B) (AID 1645876; active means well fitted curve in the direction sought with a large enough effect; an effect the other way counts as inactive or inconclusive; further: nearly all actives have a fitted effect of over 70% in size; further: potency means the concentration at half of the fitted maximal effect)
# [6] = Primary qHTS for small molecule stabilizers of the endoplasmic reticulum resident proteome: Secreted ER Calcium Modulated Protein (SERCaMP) assay (AID 1508630; active means well fitted curve in the direction sought with a large enough effect; an effect the other way counts as inactive or inconclusive)
# Procedure, shortened: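 GLuc-SERCaMP-expressing SH-SY5Y cells, pretreated 16 h with compound, are challenged with thapsigargin to empty ER calcium stores; after 4 h, coelenterazine is added directly to the medium and luminescence is imaged.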
# [7] = A High-Content qHTS Against Drug Library for the Identification of Small Molecules that Inhibit DYT1 Early Onset Primary Dystonia-Associated Cell Pathology (AID 1645839; calls by dose curve; further: series mostly up to about 46 µM)
# Procedure, shortened: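 Readout: %pathology, the punctate EGFP-TorsinA distribution from imaging, as the primary channel and cell count as the toxicity counterscreen. HEK293 Flp-In cells expressing delE TorsinA were induced with tetracycline and treated with compound for 48 h.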
# [8] = target: N-terminal Xaa-Pro-Lys N-methyltransferase 1 (Homo sapiens) (UniProt Q9BV86); experiment: Confirmatory qHTS for Inhibitors of N-terminal methyltransferase 1 (NTMT1): MTaseGlo Assay (AID 1645874; active means well fitted curve in the direction sought with a large enough effect; an effect the other way counts as inactive or inconclusive; further: nearly all actives have a fitted effect of over 65% in size; further: potency means the concentration at half of the fitted maximal effect)
# Chain of N-terminal Xaa-Pro-Lys N-methyltransferase 1 (Homo sapiens) (Q9BV86 whole entry, looked up): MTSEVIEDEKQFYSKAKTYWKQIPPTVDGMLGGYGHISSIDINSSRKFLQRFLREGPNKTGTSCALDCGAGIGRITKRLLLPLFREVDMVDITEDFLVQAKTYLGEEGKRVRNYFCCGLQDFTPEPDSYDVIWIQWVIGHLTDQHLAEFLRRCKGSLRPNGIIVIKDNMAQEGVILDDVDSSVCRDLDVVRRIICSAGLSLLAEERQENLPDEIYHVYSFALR
# Procedure, shortened: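 Luminescent MTase-Glo read-out of SAH. 125 nM NTMT1, 100 uM SAM, 1 uM SPKRIA substrate, 30 min RT reaction after 15 min compound preincubation. Normalized to no-enzyme and DMSO controls; Hill fit.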
smiles,measurement,setting,value
Cc1ccc(S(=O)(=O)Nc2ccccc2N2CCCCC2)s1,Potency,[1],inactive
Cc1cc(Nc2ncc3cc(-c4c(Cl)cccc4Cl)c(=O)n(C)c3n2)ccc1F,Potency,[1],inactive
same,Potency,[2],inactive
same,Potency,[3],inactive
same,Potency,[4],6.74 µM (active)
same,Potency,[5],728 nM (active)
CC(=O)O[C@H]1C(=O)[C@@]2(C)[C@H]([C@H](OC(=O)c3ccccc3)[C@]3(O)C[C@H](OC(=O)[C@H](O)[C@@H](NC(=O)c4ccccc4)c4ccccc4)C(C)=C1C3(C)C)[C@]1(OC(C)=O)CO[C@@H]1C[C@@H]2O,Potency,[1],inactive
same,outcome,[6],inactive
same,Potency,[5],6.9 nM (active)
CC(C)(C)CCN1C[C@@H]2C(CNC(=O)c3cc(Cl)cc(Cl)c3)[C@@H]2C1 (some centres not stated),Potency,[1],inactive
same,Potency,[2],3.79 µM (active)
COc1ccc(-n2[nH]c(=O)c3[nH]c4cc(Cl)ccc4c(=O)c3c2=O)c(C)c1,Potency,[1],inactive
same,Potency,[2],inactive
same,Potency,[3],inactive
same,Potency,[4],inactive
OC/C=C/c1ccc(O[C@@H]2O[C@H](CO)[C@@H](O)[C@H](O)[C@H]2O)cc1,Potency,[1],inactive
Cc1cccc(-c2[nH]c(Cc3cccc(C(N)=O)c3)nc2-c2ccc3nccnc3c2)n1,Potency,[1],inactive
same,Potency,[2],13.5 µM (active)
COC(C(=O)N1Cc2[nH]nc(NC(=O)c3ccc(N4CCN(C)CC4)cc3)c2C1)c1ccccc1 (configuration not stated),Potency,[1],inactive
same,Potency,[2],inactive
same,Potency,[3],inactive
same,Potency,[4],inactive
same,Potency,[5],51.5 nM (active)
CS(=O)(=O)N1CCC(NC(=O)c2[nH]ncc2NC(=O)c2c(Cl)cccc2Cl)CC1,Potency,[1],inactive
same,Potency,[2],inactive
same,Potency,[3],inactive
same,Potency,[4],21.3 µM (active)
same,Potency,[5],525 nM (active)
O=C(O)c1c(O)c(-c2ccccc2)nc2ccccc12,Potency,[1],inactive
same,Potency,[7],inactive
same,Potency,[2],inactive
same,Potency,[5],inactive
C[C@H](C(=O)NC1CCCC1)N(C(=O)Cn1nnc(-c2ccc3c(c2)OCO3)n1)C1CCCCC1,Potency,[1],inactive
same,Potency,[2],19 µM (active)
same,Potency,[4],2.68 µM (active)
NC(=O)C(CCC(F)(F)F)N(Cc1ccc(-c2ncon2)cc1F)S(=O)(=O)c1ccc(Cl)cc1 (configuration not stated),Potency,[1],inactive
same,Potency,[2],12 µM (active)
same,Potency,[4],1.51 µM (active)
O=C(c1ccccc1)c1ccc2nc(NC(=O)c3csc(C4CCN(c5ncnc6ccsc56)CC4)n3)[nH]c2c1,Potency,[1],inactive
same,Potency,[2],inactive
same,Potency,[4],9.52 µM (active)
same,Potency,[5],3250 nM (active)
CC(C)(C)NS(=O)(=O)c1cncc(-c2cc(F)c3nc(N)nn3c2)c1,Potency,[1],inactive
same,Potency,[2],inactive
same,Potency,[4],inactive
O=C(Nc1ccc(S(=O)(=O)C(F)(F)F)cc1)C1=CCN(c2ncccc2C(F)(F)F)CC1,Potency,[1],inactive
same,Potency,[2],7.56 µM (active)
same,Potency,[4],3.01 µM (active)
same,Potency,[8],inactive
same,Potency,[5],7280 nM (active)
C[C@@H](Oc1cc(-n2cnc3ccc(OC4CCN(C)CC4)cc32)sc1C(N)=O)c1ccccc1C(F)(F)F,Potency,[1],inactive
same,Potency,[2],8.49 µM (active)
same,Potency,[4],8.49 µM (active)
same,Potency,[8],12.6 µM (active)
same,Potency,[5],32.5 nM (active)
O=C(Nc1ccc(-c2ccncc2)cc1)N[C@H](CO)c1ccccc1,Potency,[1],inactive
same,Potency,[2],10.7 µM (active)
same,Potency,[4],10.7 µM (active)
O=S(=O)(NC1CCC(c2cc(F)ccc2F)(S(=O)(=O)c2ccc(Cl)cc2)CC1)C(F)(F)F (configuration not stated),Potency,[1],inactive
same,Potency,[2],19 µM (active)
same,Potency,[4],0.425 µM (active)
CC(Cc1cc2c(c(C(N)=O)c1)N(CCCO)CC2)NCCOc1ccccc1OCC(F)(F)F (configuration not stated),Potency,[1],inactive
same,Potency,[2],7.56 µM (active)
same,Potency,[4],inactive
CCn1c(=O)c(-c2ccn[nH]2)cc2c(C)nc(N)nc21,Potency,[1],inactive
same,Potency,[2],inactive
same,Potency,[4],26.8 µM (active)
same,Potency,[8],inactive
same,Potency,[5],934 nM (active)
COc1cc2c(NC3CCN(CC4CCCCC4)CC3)nc(N3CCCN(C(C)C)CC3)nc2cc1OCCCN1CCCCC1,Potency,[1],inactive
same,Potency,[2],12 µM (active)
same,Potency,[4],inactive
same,Potency,[8],34.5 µM (active)
same,Potency,[5],2.58 µM (active) and 5.25 µM (active)
O=C1CCC(c2ccccc2)(C2CCN(Cc3ccc(I)cc3)CC2)C(=O)N1 (configuration not stated),Potency,[1],inactive
same,Potency,[2],13.5 µM (active)
same,Potency,[4],inactive
COc1cccc(-c2cc(NCc3ccc4c(c3)OCO4)nc(N)n2)c1,Potency,[1],inactive
same,Potency,[2],0.756 µM (active)
same,Potency,[4],2.68 µM (active)
same,Potency,[5],205 nM (active)
O=C(CCc1ccccc1)N1CCC(O)(Cn2cnc3cc(Cl)ccc3c2=O)CC1,Potency,[1],inactive
same,Potency,[2],4.25 µM (active)
same,Potency,[4],10.7 µM (active)
CN(C)CCn1cc(S(=O)(=O)c2cccc(F)c2)c2cccnc21,Potency,[1],inactive
same,Potency,[2],21.3 µM (active)
same,Potency,[4],inactive
CCCNc1ccc2ncc(-c3ccc4[nH]ncc4c3)n2n1,Potency,[1],inactive
same,Potency,[2],inactive
same,Potency,[4],inactive
same,Potency,[8],8.91 µM (active)
same,Potency,[5],258 nM (active)
